Nrf2 ARE act: qHTS of Nrf2 Activators; AREc32 ARE-luciferase reporter (MCF7-derived line), luminescence, 24 h; Potency, µM (titrated, usually from 46.1 µM), for the others: at the top dose activation, hits mostly activators; 410,000 compounds, 0.31% hits; note: potency is the fitted concentration of half-maximal effect; % of control where 0% means no effect; nearly all actives have a fitted effect of over 65% in size
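AREc32 cells carrying an ARE-driven firefly luciferase reporter were seeded at 1000 cells/well in OPTI-MEM with 5% FBS, then exposed to compound for 24 hr at 37 deg C. Luminescence was read with Steady-Glo after 30 min at RT.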
Nrf2 block: Nrf2 qHTS screen for inhibitors | A549 ARE-Fluc reporter, luciferase luminescence, 18-24 h | AID 504444, 2011 | 360,000 compounds, 2.1% hits | Potency, µM (titrated, usually from 46 µM), inactives show at the highest dose activity change, negative = inhibition, most hits filed as inhibitors; note: potency is the fitted concentration of half-maximal effect; % is set by controls: 0 for no effect and ±100 for the full control effect; nearly all actives have a fitted effect of over 60% in size
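Nrf2 function is reported as luminescence of an ARE-controlled luciferase in A549 cells. Compounds were tested at several concentrations, and a CellTiter-Fluor read on the same wells flagged cytotoxicity.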
IL-2 act: qHTS of IL-2 Activators; IL-2 activation reporter assay, cell-based qHTS; stimulated with anti-CD3/CD4/CD28 beads; in transgenic mouse T cells; activation, % (series mostly up to about 46 µM); 360,000 compounds, 0.065% hits; AID 652025, 2013; in the data active = activation above about 50%; inconclusive = mostly about 30% to 49%; note: 0% is about no effect
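Quantitative HTS in unstimulated transgenic mouse T cells, with memory T cells as non-tolerant control and PMA/ionomycin as tolerance-bypass control. Compound pretreatment lasted 60 minutes before 18 h bead stimulation; EGFP/DsRed fluorescence read.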
A549 tox: Nrf2 qHTS screen for inhibitors: counterscreen for cytotoxicity; Potency, µM (series often up to 46 µM), inactives show top-dose activity change, negative = cytotoxicity, most hits filed as inhibitors; 390,000 compounds, 0.16% hits; A549 ARE-Fluc cells, CellTiter-Fluor viability, 18-24 h; AID 504648, 2011; note: potency is the fitted concentration of half-maximal effect; % is set by controls: 0 for no effect and ±100 for the full control effect
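A549 ARE_Fluc cells in 5% FBS OPTI-MEM were exposed to compounds in concentration-response for 18-24 h at 37 deg C. Viability was read by CellTiter-Fluor fluorescence (Ex 405/Em 525) after 30 min, before the luciferase read.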
Starred values were filed as active, the others as inactive; ? = inconclusive; / = not tested or not shown; ! = a repeat was not active; [ ] = dose if it differs, or a comment. Only some compounds are listed: those with a hit (about 2.3% of all), similar ones and a draw of the others. Unless noted, calls come from the whole dose curve; as a rule, active = well fitted curve in the direction sought with a large enough effect; inconclusive = small, poorly fitted or top-dose-only effect, or another doubt; inactive = no such curve, though single readings can be large; an effect the other way counts as inactive or inconclusive.

SMILES | Nrf2 ARE act | Nrf2 block | IL-2 act | A549 tox
O=C(Nc1cccc(Cl)c1)N1CCN2C(=O)c3ccccc3C12c1ccccc1 (configuration not stated) | 3% | 21µM* | -1 | ?
CC(=O)c1ccccc1OCC(=O)Nc1cccc(S(=O)(=O)N2CCCC2)c1 | 5% | 13µM* | -1 | 0%
CCN(CC)S(=O)(=O)c1ccc2c(c1)N(CC(=O)NCCCN1CCN(c3ccc(OC)cc3)CC1)C(=O)CO2 | 0% | / | / | -1%
Cc1cc(C)nc(SC2=CS(=O)(=O)c3ccccc32)n1 | ? | ? | 0 | -15%
COc1ccc(OC)c(/C=C(/C#N)c2nc(-c3ccc(-c4ccccc4)cc3)cs2)c1 | -1% | 7% | / | 0%
CCC(=O)N1CCc2cc(S(=O)(=O)CCC(=O)N3CCN(c4cccc(Cl)c4)CC3)ccc21 | 1% | 23µM* | / | -3%
CN(C)c1ccc(C=c2c3cc(O)ccc3n3c2cc(-c2ccccc2)[n+]3C)cc1 | 2% | 18µM* | 6 | ?
O=C(CN1CCCC1)Nc1nnc(-c2cccs2)s1 | 11µM* | ? | 1 | -5%
CCCC(/C=C/c1ccc(OC(C)=O)cc1)=C1/c2ccccc2C(=O)N1c1ccccc1 | 11µM* | -6% | -1 | -13%
CN(C)c1ccc(/C=C(\C#N)C(=O)Nc2nc3c(s2)CCN(Cc2ccccc2)C3)cc1 | 3% | ? | 59* | -14%
CCCn1c(/C=N/Nc2nc3ccccc3[nH]2)nc2ccccc21 | 3%[9.22 µM] | 15µM* | 3 | ?
O=C(CCl)N(c1ccc(Cl)cc1)c1c[nH]c2ccccc12 | -3% | 21µM* | -1 | ?
CC1=C(C(=O)Nc2cccnc2)C(c2ccccc2)n2nc(SCc3ccccc3)nc2N1 (configuration not stated) | 0% | 2%[9.27 µM] | / | 1%
CC(=O)NC(CC(=O)Nc1nc(-c2ccc(N(C)S(C)(=O)=O)cc2)cs1)c1ccccc1 (configuration not stated) | 4% | 21µM* | 0 | -24%
CCOc1ccc(NS(=O)(=O)c2ccc(C(=O)N3CCCCCC3)cc2)cc1 | 2% | 23µM* | -1 | -16%
CCc1ccc(C(=O)N2CCC(c3nc(-c4ccc(S(=O)(=O)N5CCCC5)cc4)no3)CC2)cc1 | -1% | 12µM* | / | -19%
O=C1Cc2cc(S(=O)(=O)N3CCN(c4ccc(F)cc4)CC3)ccc2N1 | / | -18%[92.2 µM] | / | 5%[92.2 µM]
O=S(=O)(c1ccccc1Cl)N1CCCC1c1nc(-c2ccccc2Cl)no1 (configuration not stated) | 0% | 16µM* | -3 | -16%
COc1ccc(NC(=O)CSc2ncc(-c3ccc(F)cc3)n2Cc2ccco2)cc1 | 2% | 16µM* | -3 | -17%
COC(=O)c1cccc(NC(=O)Nc2ccc(Cl)cc2)c1 | 2% | -17% | -2 | -9%
CC(C)CC(COCc1ccc(C(F)(F)F)cc1)N1CCN(C(=O)c2ccc(C(F)(F)F)cc2)CCC1=O (configuration not stated) | -3% | 23µM* | -2 | ?
CCC(C(=O)Nc1cc(C(F)(F)F)ccc1Cl)n1nc(C)c2sc3ccccc3c2c1=O (configuration not stated) | 1% | 6% | / | -11%
CCN(CC)C(=O)Cn1c(=O)n(Cc2ccc(C(=O)NCc3ccc(C)cc3)cc2)c(=O)c2ccccc21 | 1% | -22% | / | -2%
Cc1ccc(S(=O)(=O)c2cccc(S(=O)(=O)N3CCOCC3)c2)cc1S(=O)(=O)N1CCOCC1 | 0% | 15% | -2 | -10%
O=[N+]([O-])c1ccc(Sc2ncccn2)c([N+](=O)[O-])c1 | ? | 23µM* | 3 | ?
SMILES | Nrf2 ARE act | Nrf2 block | IL-2 act | A549 tox
COc1ccc(Cc2nc(C(=O)Nc3ccccc3)cs2)cc1 | 5% | -28% | 1 | 2%
Cc1ccc(C(=O)NCc2ccco2)cc1S(=O)(=O)Nc1cccc(Cl)c1 | 3% | 23µM* | 0 | -12%
CCc1ccc(CNC(=O)Cc2ccc(NC(=O)N3CCSc4ncccc43)cc2)cc1 | 0% | ? | / | 4%
Cc1cccc(-n2c(SCC(=O)Nc3ccccc3Cl)nc3n[nH]c(C)c3c2=N)c1 | -3% | / | / | -9%
COc1ccc(-n2c(C)cc(C(=O)COC(=O)c3ccc(O)cc3O)c2C)cc1 | -1% | 13µM* | -1 | ?
Cn1c(=O)c2c(nc(NCc3ccc4c(c3)OCO4)n2Cc2ccc(F)cc2)n(C)c1=O | 0% | 23µM* | -1 | -27%
Cc1onc(-c2ccccc2)c1C(=O)N/N=C/c1c[nH]c2ccccc12 | 8% | 15µM* | -4 | ?
CCOC(=O)C1=C(CN2CCCCC2)NC(=O)NC1c1cc(C)ccc1C (configuration not stated) | 1% | -4% | -4 | -4%

Bioassay records deposited in PubChem BioAssay by National Center for Advancing Translational Sciences (NCATS).
